Reference: PubChem BioAssay AID504558 (Broad Institute, 2011)
The campaign covered roughly 350,000 compounds. About 2,400 (0.69%) were called active. The entries come from a sample that favours actives as a whole. A number with no mark means an inactive call. Rule as the data show it: active = inhibition above about 41%; inconclusive = no clear call, values can overlap the other calls; inactive = below that.

Test: EBV LMP1-driven NF-kappaB luciferase reporter inhibitors, primary screen, cell-based, luminescence, single point (AID 504558);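 also: 0% = neutral control wells and 100% = reference inhibitor control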
Details: LMP1-induced NF-kappaB luciferase reporter cells, at 12.5 µM, hits give high values

Row | SMILES | inhibition
1 | O=C(NCc1ccccc1CN1CCCC1)C1CCN(S(=O)(=O)c2ccc(Cl)cc2)CC1 | -3.5%
2 | O=C(CSc1ncn[nH]1)Nc1nc2c(F)c(F)c(F)cc2s1 | -1.34%
3 | Cc1ccc2cc(/C=N/Nc3ccc(C(=O)O)cc3)c(Cl)nc2c1 | -63.4%
4 | C=CCn1c(C)cc(C2=NNC(=NCC)SC2)c1C | 86.2% (active)
5 | CC1(C)C2CCC1(C)C(OC(=O)c1ccc(O)cc1)C2 (centres undefined) | -2.13%
6 | CC1C(=O)N(Cc2cn(CC3CCCCC3)nn2)CCS(=O)(=O)N1Cc1ccc(-c2cccc(N(C)C)c2)cc1 (centres undefined) | 6.34%
7 | Cc1nc2ccccc2c(C(=O)O)c1-c1ccccn1 | 3.33%
8 | COc1cccc(-n2c(=S)[nH]c3c(oc4ccccc43)c2=O)c1 | -10.2%
9 | O=C(Nc1ccc(Cl)cn1)c1ccccc1-c1ccccc1 | 3.03%
10 | COCOCCn1cc(CN2CCS(=O)(=O)N(Cc3ccc(-c4ccccc4)cc3)C(CC(C)C)C2=O)nn1 (centres undefined) | 1.98%
11 | CC(=O)Nc1ccccc1NC(=O)c1cc(C)cc(C)c1 | -2.05%
12 | O=S1(=O)CCN(Cc2ccccc2)CC1 | 0.572%
13 | CC1=C(C(=O)Nc2cccc(C(=O)NCC(C)c3ccccc3)c2)SCCO1 (centres undefined) | -2.25%
14 | CCN(CC)C(=O)C1=C(C)N(Cc2ccc(OC)cc2)C(=O)C(CC(=O)NCCCCc2ccccc2)C1 (centres undefined) | -3.18%
15 | COc1cc(C2CC(=O)N3CN(Cc4ccccc4)CSC3=C2C#N)ccc1OCc1ccccc1 (centres undefined) | 65% (active)
16 | CN(c1ccc2nc3ccccc3c(=O)n2n1)C1CCCCC1 | 76% (active)
17 | CSc1ncnc2c1ncn2CCCNCC1CCCCC1 | 3.66%
18 | CCOc1ccc(NS(=O)(=O)c2ccc(C(=O)NCC3CCCO3)cc2)cc1 (centres undefined) | -2.59%
19 | CC(OC(=O)c1cccc(S(=O)(=O)N2CCOCC2)c1)C(=O)NCC1CCCCC1 (centres undefined) | -1.25%
20 | O=C(Cc1ccccc1)NNC(=O)C1CCN(c2ncccn2)CC1 | -1.53%
21 | Cc1ccc(-c2nnn(CC(=O)N(Cc3ccco3)C(C(=O)NC(C)(C)C)c3ccncc3)n2)o1 (centres undefined) | 54.6% (active)
22 | O=C(CSCc1ccc(Br)cc1)Nc1ccc(S(=O)(=O)N2CCCCCC2)cc1 | -7.38%
23 | O=C(O)CCC(=O)N(Cc1ccccc1)Cc1ccccc1 | -12%

Row | SMILES | inhibition
24 | Cc1ccc(C2=C/C(=C\c3cccnc3)C(=O)O2)cc1 | 43.1% (active)
25 | COCc1nnc(NC(=O)c2ccc3c(c2)OCO3)s1 | 7.49%
26 | Cc1ccc(C(=O)NNC2=Nc3cc([N+](=O)[O-])ccc3OC2)cc1 | -21.3%
27 | O=C(COC(=O)c1cccc(Cl)c1Cl)NC1CCCCCC1 | -5.21%
28 | COC(=O)c1sc(NC(=S)NC(=O)c2ccc(C)cc2)nc1C | -2.09%
29 | O=S1(=O)CCN(C2CCCCCCCCCCC2)CC1 | 3.93%
30 | COC(=O)c1sc(NC(=O)c2ccc(OC)cc2OC)nc1C | 56.8% (active)
31 | CC(C)n1cnc2c(Nc3cccc(Cl)c3)nc(N(CCO)CCCO)nc21 | -2.02%
32 | Cc1cc(Cl)ccc1C(=O)C1CCCN(C(=O)c2ccc3c(c2)OCO3)C1 (centres undefined) | -1.16%
33 | CCN(CC)C(=O)c1sc2nc(-c3ccccc3)ccc2c1N | -15.3%
34 | Cc1ccc(C(=O)OCC(=O)NC2CCCCCCC2)cc1C | 7.43%
35 | O=C(Nc1ccc([N+](=O)[O-])cc1)C1CC12CCC2 (centres undefined) | -7.83%
36 | COc1ccc(OC)c(-c2csc(-c3cccs3)n2)c1 | 0.747%
37 | C[C@@H]1CN([C@@H](C)CO)C(=O)CCCn2nncc2CO[C@H]1CN(C)Cc1ccc(C(F)(F)F)cc1 | -1.15%
38 | CCOC(=O)c1c(NC(=O)COC(=O)c2ccc(S(=O)(=O)C(F)F)cc2)sc(C(=O)N(C)C)c1C | 1.83%
39 | Cc1ccnc(NC(=O)Cn2ccc([N+](=O)[O-])n2)c1 | 53.9% (active)
40 | O=C(Nc1nnc(-c2ccccc2F)s1)c1ccccc1F | -3.53%
41 | O=C(O)CCCc1ccccc1 | 65.7% (active)
42 | N#CCCN(C(=S)Nc1ccc(Cl)c(Cl)c1)C1CCCCC1 | -1.92%
43 | C[C@H](CO)N1C[C@H](C)[C@@H](CN(C)C(=O)c2cccc(F)c2)Oc2cc(-c3cncnc3)ccc2S1(=O)=O | -0.771%
44 | CC1=C(C(=O)N2CCOCC2)CC(CC(=O)NCCN2CCOCC2)C(=O)N1CCC1=CCCCC1 (centres undefined) | 6.89%
45 | COc1ccc2c(c1OC)C(=O)OC2Nc1nc(-c2ccccc2)cs1 (centres undefined) | 22.9%
46 | Cc1ccc(-c2nc3ccc(Cl)cn3c2Cc2ccccc2)cc1 | -21.9%

Row | SMILES | inhibition
47 | CN1CCN(c2ccncc2S(=O)(=O)N2CCCC2)CC1 | -0.542%
48 | COc1cc(SC)ccc1C(=O)NNC(=O)C1COc2ccccc2O1 (centres undefined) | 3.35%
49 | COc1ccc(CN2C(=O)C(CC(=O)NCCCCc3ccccc3)CC(C(=O)N3CCOCC3)=C2C)cc1 (centres undefined) | -8.73%
50 | Cc1ccc(C(=O)N2CCCc3ccccc32)c(Cl)c1 | 6.82%
51 | O=C(c1cc2cc(Br)cc(Br)c2oc1=O)N1CCOCC1 | 83.6% (active)
52 | O=C(CNC(=O)C(c1ccccc1)c1ccccc1)N/N=C\c1ccc2c(c1)OCO2 | -3.07%
53 | Cc1ccccc1C(=O)N1CCN(c2ccc(NC(=O)c3cccs3)cc2)CC1 | 49.3% (active)
54 | CNC(=O)c1csc(Cc2c(Cl)sc3ccc(Cl)cc23)n1 | 54.8% (active)
55 | O[C@@H]1C[C@H](c2ccccc2)N(Cc2cccs2)C[C@H]1n1cc(C2CC2)nn1 | -8.56%
56 | Cc1ccc(S(=O)(=O)N2C[C@H]3n4c(=O)ccc(=O)n4C[C@H](OC(=O)NC4CCCC4)[C@@]3(O)C2)cc1 | 0.795%
57 | CCOc1cc(/C=N/NC(=O)c2ccncc2)cc(Br)c1O | -1.49%
58 | COc1ccc(NC(=O)C/C(C)=N/NC(=O)c2cnccn2)cc1Cl | 0.411%
59 | Cc1cc(C)nc(-n2nc(C)cc2NC(=O)c2ccc(F)cc2F)n1 | -4.13%
60 | CCOC(=O)CN/C=C(\C#N)c1ccc(F)cc1 | 1.95%
61 | Cc1cccc(C)c1NC(=S)N1CCCCCC1 | 23.1%
62 | C[C@H]1CN([C@@H](C)CO)C(=O)CCCn2cc(nn2)CO[C@@H]1CN(C)S(=O)(=O)c1cccc(C#N)c1 | -4.24%
63 | O=C(NN=Cc1ccc2c(c1)CCC2)c1ccccc1O | -10.8%
64 | C[C@@H]1CN([C@H](C)CO)C(=O)CCCn2cc(nn2)CO[C@H]1CN(C)S(C)(=O)=O | 1.59%
65 | COc1ccc(-c2nc(-c3ccccc3)no2)c(OC)c1 | 67.3% (active)
66 | COc1ccc(C(C)=O)cc1CSc1nc2nc(C)cc(C)n2n1 | 6.79%
67 | COc1cc2nnn(-c3ccncc3)c2cc1OC | -4.43%
68 | O=C(N/N=C/c1ccccn1)C12CC3CC(CC(C3)C1)C2 | -4.71%
69 | CSCCC(NC(=O)c1ccco1)C(=O)Nc1cc(C)ccn1 (centres undefined) | -34.2%

Row | SMILES | inhibition
70 | Cc1ccc(S(=O)(=O)N(CCc2ccccc2)c2ccc3c(c2)C2CC3CCN2C(=O)OCc2ccccc2)cc1 (centres undefined) | -3.7%
71 | COc1cccc(OC)c1C(=O)N1CCN(Cc2ccccc2F)CC1 | 2.93%
72 | Cc1ccccc1-n1nc(C)c2cc(C(=O)NC3CC3)sc21 | 48.8% (active)
73 | O=C(CN1C(=O)c2ccccc2S1(=O)=O)N1CCc2ccccc21 | 71.7% (active)
74 | C/C(=N\OCC(=O)O)c1ccc(Cl)cc1 | -9.17%
75 | CCc1nc2c(=O)[nH]cnc2o1 | 1.63%
76 | CC1CCCC(C)N1C(=O)COC(=O)c1ccccc1C(=O)c1ccccc1 (centres undefined) | -3.93%
77 | CCOC(=O)c1cnc(-n2nc(C)cc2C)nc1NNc1cc(C)nc(-c2ccccc2)n1 | 73.6% (active)
78 | C=CCOc1cccc(C2C(C(=O)c3ccc(C)o3)=C(O)C(=O)N2CCN2CCOCC2)c1 (centres undefined) | 1.89%
79 | O=C(NCC(F)(F)F)c1ccc(S(=O)(=O)NCCc2ccc3c(c2)OCCO3)cc1 | 0.519%
80 | CCN(CC)C(=O)C1=C(C)N(Cc2ccc(F)cc2)C(=O)C(CC(=O)NC2CCCC2)C1 (centres undefined) | 5.32%
81 | CCn1c(/C=N/NC(=O)c2ccc(OC)cc2)nc2ccccc21 | 4.88%
82 | NC(=S)NN=Cc1ccc(OC(=O)COc2cc(Cl)c(Cl)cc2Cl)cn1 | 12.2%
83 | CN1CCn2cnc(C(=O)NCC(=O)OC(C)(C)C)c2C1=O | 6.74%
84 | COc1cccc(OCC(=O)NCCS(=O)(=O)N2CCN(c3ccccc3)CC2)c1 | 1.31%
85 | COc1cc(OC)nc(N/N=C(\c2ccccc2)c2ccncc2)n1 | 3.44%
86 | COc1cc2c(cc1OC)CN(CC(=O)Nc1ccc(F)cc1)CC2 | 9.89%
87 | O=C(O)c1ccc(N/N=C/c2ccc3ncccc3c2)cc1 | 44.3% (active)
88 | CC(=O)c1ccc(S(=O)(=O)N2CCN(C(=O)/C=C/c3ccc4ccccc4n3)CC2)cc1 | -1.62%
89 | COc1ccc(OC)c(NC(=O)C2CCCN2S(=O)(=O)c2ccc3c(c2)CC(C)N3C(C)=O)c1 (centres undefined) | 1.47%
